The list is not random: actives were taken first. Their share in the collection is about 3.5%.
TSHR agonist: qHTS Assay for Agonists of the Thyroid Stimulating Hormone Receptor. 73,000 tested, 0.48% active. Potency, µM (doses to about 57.1 µM), hits mostly activators. AID 926, 2007. Thyrotropin receptor (Homo sapiens), P16473. HEK293-CNG-TSHR cells (CNG channel as cAMP sensor), membrane potential dye, cAMP; active = well fitted activation curve with a large enough effect in the main read-out, with a control signal flat, not every such curve was filed as active; inconclusive = small, poorly fitted or top-dose-only effect, or a change in a side signal; inactive = no such curve, though single readings can be large or run the other way; reference of the percent scale not stated here;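 note: the control signal comes from parental cells without the receptor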
Target sequence (P16473 whole entry, looked up): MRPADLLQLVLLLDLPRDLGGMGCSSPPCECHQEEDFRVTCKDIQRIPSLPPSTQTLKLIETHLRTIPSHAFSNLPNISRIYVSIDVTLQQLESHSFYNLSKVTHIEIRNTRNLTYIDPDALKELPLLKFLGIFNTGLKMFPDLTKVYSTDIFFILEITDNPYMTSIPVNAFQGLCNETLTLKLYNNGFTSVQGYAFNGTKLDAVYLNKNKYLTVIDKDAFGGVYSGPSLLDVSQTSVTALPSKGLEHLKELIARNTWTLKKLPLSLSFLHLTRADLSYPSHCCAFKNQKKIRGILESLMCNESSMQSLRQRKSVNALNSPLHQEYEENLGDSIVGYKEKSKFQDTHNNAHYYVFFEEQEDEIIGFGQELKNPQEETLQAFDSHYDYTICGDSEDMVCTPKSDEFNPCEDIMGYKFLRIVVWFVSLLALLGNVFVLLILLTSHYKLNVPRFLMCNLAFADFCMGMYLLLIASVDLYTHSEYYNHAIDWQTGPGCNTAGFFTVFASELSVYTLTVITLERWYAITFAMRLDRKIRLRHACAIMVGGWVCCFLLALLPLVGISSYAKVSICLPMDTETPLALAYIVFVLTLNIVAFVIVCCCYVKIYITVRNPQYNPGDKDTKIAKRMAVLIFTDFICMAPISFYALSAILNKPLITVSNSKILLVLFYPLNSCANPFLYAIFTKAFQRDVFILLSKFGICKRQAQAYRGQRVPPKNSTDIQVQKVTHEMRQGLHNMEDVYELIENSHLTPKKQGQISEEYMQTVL
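HEK 293 cells stably expressing TSHR and a cAMP-gated CNG channel; parental CNG-only cells as counterscreen. Cells preloaded 60 min with membrane potential dye plus 100 uM RO 20-1724, then compound 30 min; fluorescence read at 590 nm.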
IkB sig inh: IkB Signaling; 110,000 tested, 0.04% active; ABC-DLBCL IkBa-CBG/CBR dual luciferase ratio, 4 h; response scale: scaled: untreated 0%, proteasome inhibitor 100%; Potency, µM (series often up to 57.1 µM); active = well fitted curve in the direction sought with a large enough effect in the signal ratio, not every such curve was filed as active; inconclusive = small, poorly fitted or top-dose-only effect, or a change in a side signal; the % refers to the signal ratio;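 note: the direction sought is a rising ratio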
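Luminescence ratio of IκBα-fused green versus native red beetle luciferase in OCI-Ly3 cells, 4 h post-doxycycline with compound; red signal alone, scaled from basal (0%) to zero light (-100%), flagged nonspecific or cytotoxic effects.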
CRE Fsk mod: Cell signaling CRE-BLA (Fsk stim) | CHO CRE-bla reporter (cAMP response element driving beta-lactamase), forskolin EC10, beta-lactamase ratio | Potency, µM (titrated, usually from 38.2 µM), most hits filed as activators | 71,000 tested, 2.5% active | AID 662, 2007; active = well fitted activation curve with a large enough effect in the signal ratio, with a control signal flat, not every such curve was filed as active; inconclusive = small, poorly fitted or top-dose-only effect, or effect the other way, or a change in a side signal; the % refers to the signal ratio
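CRE-bla CHO cells stimulated with EC10 NKH 477 (water-soluble forskolin) and compound titrations, 3 h at 37C; beta-lactamase read with CCF4 after 2 h at room temperature. Activity from 460/530 nm emission ratio, AC50 values for positive or negative modulation.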
Hsp90 Hop PPI: qHTS Assay for Disrupters of an Hsp90 Co-Chaperone Interaction | Potency, µM (highest dose often 57 µM) | AID 595, 2007 | Hsp90 C-terminal peptide / TPR2A (Hop) interaction, human | AlphaScreen TPR2A-His6 binding biotin-Hsp90 C-terminal peptide | 71,000 tested, 0.44% active; active = well fitted curve in either direction with a large enough effect; inconclusive = small, poorly fitted or top-dose-only effect, or another doubt
HEK293 cAMP ctrl: qHTS Assay for Agonists of the Thyroid Stimulating Hormone Receptor: Activators of Intracellular cAMP Concentrations in Parental HEK 293. parental HEK293 CNG cAMP sensor, membrane potential fluorescence. Potency, µM (titrated, usually from 57.1 µM), actives largely listed as activators. 73,000 tested, 2.5% active; active = well fitted activation curve with a large enough effect; inconclusive = small, poorly fitted or top-dose-only effect; inactive = no such curve, though single readings can be large or run the other way; note: nearly all actives have a fitted effect of over 55% in size
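Parental HEK 293 cells stably expressing a cAMP-gated CNG channel were loaded with membrane potential dye containing 100 uM RO 20-1724 for 60 min. Compound added for 30 min; depolarization read as fluorescence intensity at 590 nm.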
A number is an active result; i = inactive; ? = inconclusive; nt = no result shown; ! = not confirmed by another sample; [ ] = remark or other dose.

SMILES	TSHR agonist	IkB sig inh	CRE Fsk mod	Hsp90 Hop PPI	HEK293 cAMP ctrl
CCCn1c(C)nc2c(NC3CCN(Cc4ccccc4)C3)nc(C)nc21 (stereo not drawn)	i	nt	?	i	i
CCOc1nc(-c2ccc(OC)cc2)ccc1-c1noc(C)n1	i	i	i	i	i
Cc1ccc(CNc2ncccc2-c2nc(-c3ccc(Cl)cc3)no2)cc1	nt	i	nt	nt	nt
COc1ccc2cc(C#N)c(NC(C)C)nc2c1	i	i	?	?	i
CCOc1ccc(C2C=C(c3ccc(C)cc3)Nc3ncnn32)cc1 (stereo not drawn)	?	i	?	i	20µM
COc1cccc(Cn2c(=O)cnc3cnc(N(C)C)nc32)c1	?	i[11.4 µM]	6.3µM	i	?
c1ccc(CSc2nnc(-c3ccncc3)o2)cc1	i	i	i	i	i
O=[N+]([O-])c1cc(Cc2cc([N+](=O)[O-])c3cccnc3c2O)c(O)c2ncccc12	i[11.4 µM]	5µM	i[7.6 µM]	1.6µM	i[11.4 µM]
CCC1CN(C(=O)N2CCC(C(=O)N3CCN(c4ccccc4)CC3)CC2)c2ccccc2O1 (stereo not drawn)	nt	i	nt	nt	nt
COC(=O)c1cc(CSc2nnc(-c3ccccc3)c(-c3ccccc3)n2)oc1C	i	i	?	i	i
CC(C)OCCCNC(=O)c1cc2c(=O)n(C)c3ccccc3c2n1C	?	i	2.5µM	i[2.3 µM]	?
Cc1ccc2cc3c(NC(=O)c4ccco4)nn(C)c3nc2c1	i	i	13µM	i	i
COC(=O)c1ccccc1NC(=O)CN1CCN(C23CC4CC(CC(C4)C2)C3)CC1	?	i	i	i	7.9µM
CC(C)OC(=O)CSc1nnc(Cc2ccccc2)n1Cc1ccco1	?	i	i	i	5µM
CC(C)[C@H](Nc1ncnc2nc[nH]c12)C(=O)O	i[11.4 µM]	i[11.4 µM]	i[7.6 µM]	i[11 µM]	i[11.4 µM]
O=C(Nc1ccccc1)N1CC[C@@]2(CCCN(C(=O)c3csnn3)C2)C1	i	i[11.4 µM]	i	i	i
C[C@@H]1c2ccccc2Cn2cc3c(c21)C(=O)c1cccc(OP(=O)(O)OCc2ccccc2)c1C3=O	i[11.4 µM]	i[11.4 µM]	i[7.6 µM]	i[11 µM]	i[11.4 µM]
O=C(c1cnn2c(C(F)(F)F)cc(-c3ccco3)nc12)N1CCCCCC1	?	i	?	i	31.6µM
CCn1c(CSc2nc3ccccc3s2)nc2ccccc21	?	?	i[7.6 µM]	i[11 µM]	4µM
Cc1ccc(-n2nc(C)c(C3C(C#N)=C(N)OC4=C3C(=O)CC(C)(C)C4)c2Cl)cc1 (stereo not drawn)	?	i	i	i	25µM
O=c1c2cnn(-c3ccccc3)c2nc(-c2ccco2)n1-c1ccccc1	?	?	i	i	20µM
CN(C)c1ncc2nc(-c3cccs3)c(=O)n(Cc3cccs3)c2n1	i	i[11.4 µM]	?	i	i
CCOc1cc(C#N)c(NC(=O)c2ccc(OC)c(S(=O)(=O)N3CCCCC3)c2)cc1OCC	nt	i	nt	nt	nt
O=C1C(SCCO)=C(SCCO)C(=O)c2ccccc21	?	?	?	?	25µM!
c1ccc(CCc2nn3c(Cn4cnc5ccccc54)nnc3s2)cc1	?	i	?	i	?
SMILES	TSHR agonist	IkB sig inh	CRE Fsk mod	Hsp90 Hop PPI	HEK293 cAMP ctrl
Cc1ccc(-n2c(SCc3ccccc3F)nc3[nH]ncc3c2=O)cc1C	nt	i	nt	nt	nt
CCOc1ccc(-c2noc(-c3ccncc3)n2)cc1OCC	i	i	20µM	i	i
CCOc1ccc(S(=O)(=O)Nc2cc(OC)ccc2OC)cc1	?	?	13µM	i	?
N#CCCn1c(=O)c(-c2cc(F)cc(F)c2)nc2cnc(Oc3cccc(Cl)c3)nc21	i	i[11.4 µM]	10µM	i	i
C[C@H](Br)C(=O)Nc1ccc(C(=O)O)c(O)c1	i[11.4 µM]	i[11.4 µM]	i[7.6 µM]	i[11 µM]	i[11.4 µM]
Cc1nc2cnc(N3CCOCC3)nc2n(CCc2ccccc2)c1=O	?	i[11.4 µM]	13µM	i	3.2µM
CN(C)c1ncc2ncc(=O)n(CCc3ccccc3)c2n1	?	i[11.4 µM]	?	?	13µM
Cc1nc(NCc2ccccc2)c2nc(-c3ccccc3)n(CC3CCN(C)CC3)c2n1	i	nt	i	i	i
CC(C)(C)n1nnnc1C(c1cccs1)N(Cc1ccccc1)Cc1cccnc1 (stereo not drawn)	?	i	i	i	16µM
CCOC(=S)SCC(=O)O	i[11.4 µM]	i[11.4 µM]	i[7.6 µM]	i[11 µM]	i[11.4 µM]
Cc1ccc(O)c(C(=O)c2cnc3c(c2)CN(CCC(C)C)C(=O)N3)c1	i[11.4 µM]	i	i	i	i
CN(C)c1ncc2nc(CCc3ccccc3)c(=O)n(C[C@H]3CCCO3)c2n1	?	i[11.4 µM]	13µM	?	?
CCCC[C@@H]1C[C@H]1C(NC(=O)c1ccco1)c1ccccc1 (stereo partly drawn)	?	nt	i	i	16µM
COC(=O)c1ccccc1NC(=O)C(C)Oc1ccccc1 (stereo not drawn)	?	i	13µM	?	?
CN(C)Cc1ccccc1-c1nc(NCc2cccs2)c2ccccc2n1	?	i[11.4 µM]	?	i	?
CNc1nnc(CSc2nc3ccccc3s2)s1	i	i	?	i	i
Cc1cc(C)n2nc(SCc3cc(=O)n4c(C)cccc4n3)nc2n1	i	i	0.63µM	i	i
c1ccc(COn2c(-c3ccccc3)nc3c2CCc2nonc2-3)cc1	?	i	i	i	25.1µM
Nc1ncnc2c1ncn2C[C@@H](O)C(=O)O	i[11.4 µM]	i[11.4 µM]	i[7.6 µM]	i[11 µM]	i[11.4 µM]
CCN(c1cccc(C(F)(F)F)c1)S(=O)(=O)c1ccc2c(c1)CCN2C(=O)C1CC1	?	?	?	i	25.1µM
CCCCC(=O)Nc1cc(N(C)C)nc2ccccc12	?	i	i	i	?
Cn1cccc1C(=O)N1CCC2(CCN(C(=O)Nc3ccccc3)CC2)CC1	i	i[11.4 µM]	i	i	i
CCc1ccc(NC(=O)CN2C(=O)CCSc3ccccc32)cc1	nt	i	nt	nt	nt
Cc1csc(NC(=O)CSc2nc(C)nc3c2c(=O)n(C)c(=O)n3C)n1	i	i	1.6µM	i	i
CCOC(=O)c1c(CN(CC)CC)oc2cc(Br)c(O)cc12	nt	i	3.2µM	i[2.3 µM]	i
SMILES	TSHR agonist	IkB sig inh	CRE Fsk mod	Hsp90 Hop PPI	HEK293 cAMP ctrl
CCOc1ccc(Br)cc1-c1noc(-c2cccs2)n1	25.1µM	i	i	?	i
O=C1CCCN1CCCNc1ncnc2c1cnn2-c1ccc(Cl)cc1	i	i	3.2µM	i	i
Cc1cc(NC(=O)c2cc(-c3cccnc3)nc3c(C)c(C)ccc23)no1	?	?	i	i	25µM
CO[C@H]1COC(=O)[C@@H](CCSC)NC(=O)C/C=C\[C@@H](C)[C@H](OC)COC(=O)[C@@H](OCc2ccccc2)/C=C\[C@@H]1C	i[11.4 µM]	nt	nt	nt	i[11.4 µM]
CCc1ccc(CNC(=O)Cn2nc(C)n3c(cc4cc(C)ccc43)c2=O)cc1	nt	i	nt	nt	nt
CCCCC[C@H](O)/C=C\[C@H]1[C@H](C/C=C\CCCC(=O)O)[C@@H](O)C[C@H]1O (tested in a mixture with another compound)	?	i	?	i	13µM
